Hit rate of the full screen: of about 330,000 compounds, about 3,800 (1.2%) were called active. Rule as the data show it: active = inhibition above about 15%; inconclusive = no clear call, values can overlap the other calls; inactive = below that. Many of the other results were omitted from the sample, so actives are more common in it than they were.

The target of this test is NAD-dependent protein deacylase sirtuin-5, mitochondrial (Homo sapiens) (UniProt Q9NXA8). Put plainly: SIRT5 desuccinylase inhibitors, primary screen, biochemical, fluorescence imaging, single point, set 5 (AID 652115). The conditions noted are these: Purified SirT5, succinyl-peptide AMC, trypsin-coupled fluorescence; at 15 µM; hits give high values.
Sequence of NAD-dependent protein deacylase sirtuin-5, mitochondrial (Homo sapiens) (Q9NXA8 whole entry, looked up): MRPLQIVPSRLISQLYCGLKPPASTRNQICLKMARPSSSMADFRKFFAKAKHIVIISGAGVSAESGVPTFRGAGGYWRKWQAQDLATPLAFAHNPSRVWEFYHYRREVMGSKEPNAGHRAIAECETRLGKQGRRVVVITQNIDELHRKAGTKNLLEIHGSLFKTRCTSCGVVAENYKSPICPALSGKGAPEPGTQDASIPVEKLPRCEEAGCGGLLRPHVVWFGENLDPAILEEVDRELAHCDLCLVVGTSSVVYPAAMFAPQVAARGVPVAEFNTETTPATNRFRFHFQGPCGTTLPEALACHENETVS
`CC(C)C#Cc1ccc2c(c1)O[C@H](CN(C)Cc1ccccc1)[C@H](C)CN([C@@H](C)CO)S2(=O)=O`: the inhibition (in general, the relative decrease from the control value, in per cent) was -0.3% (inactive). Take `C[C@@H]1CCCCO[C@H](CN(C)S(=O)(=O)c2cn(C)cn2)[C@@H](C)CN([C@@H](C)CO)C(=O)c2cc(NC(=O)c3ccncc3)ccc2O1`: the inhibition is 0.794% (inactive). The result for `N#CCc1c(C#N)c(N)nc(N2CCCC2)c1C#N` reads 26.2% (active); that for `COc1ccc(NC(=O)Nc2ccc3c(c2)C(=O)N([C@@H](C)CO)C[C@@H](C)[C@@H](CN(C)C(=O)CCCN(C)C)OCCCC[C@@H](C)O3)cc1`, -2.34% (inactive); that for `COCCN1C(=O)N[C@@H](c2ccccc2)C(C(=O)OC)=C1C`, -1.66% (inactive). In the case of `CN1C(=O)c2cc(NC(=O)C3CCOCC3)ccc2OC[C@@H]2O[C@H](CC(=O)NCc3ccccc3F)CC[C@H]21` it was -13.7% (inactive); in that of `COCC(=O)N1CC(=O)N2[C@H](C1)[C@H](c1ccc(C#CC3CCCCC3)cc1)[C@@H]2CO`, -2.8% (inactive); in that of `Cc1cccc(OCC(=O)Nc2ccccc2F)c1`, -2.03% (inactive).

On to `CC(=O)Oc1ccc2c(=O)oc(-c3ccc([N+](=O)[O-])cc3)nc2c1`, for which the inhibition was -2.32% (inactive). The result for `Cc1cc2cc(CN(Cc3cccs3)Cc3nnnn3CC3CCCO3)c(=O)[nH]c2cc1C` (centres undefined) reads -2.28% (inactive); that for `N#Cc1ccc(-c2ccc([C@@H]3[C@H]4CNC[C@@H]3N4Cc3cc(F)ccc3F)cc2)cc1`, -3.56% (inactive). The result for `O=C(C[C@@H]1CC[C@H](NC(=O)C2CCOCC2)[C@@H](CO)O1)Nc1ccccc1` reads -0.611% (inactive). The result for `CC=Cc1ccc2n(c1=O)C[C@H]1[C@H](CO)[C@@H](C(=O)NCC3CC3)N(Cc3nccs3)[C@@H]21` (mixture of isomers) reads 1.01% (inactive); that for `CC(C)CC#Cc1ccc2c(c1)O[C@H](CN(C)C(=O)CC1CC1)[C@@H](C)CN([C@@H](C)CO)S2(=O)=O`, 31.5% (active). Regarding `Cc1ccc(SCCC(=O)NC(C(C)C)C(C)C)cc1`, the inhibition was 15.4% (active).

With `C[C@@H]1CN([C@H](C)CO)C(=O)c2cc(-c3cccc(F)c3)cnc2O[C@H]1CN(C)C(=O)Nc1ccccc1F`, the inhibition was 4.47% (inactive). The result for `O=C(C[C@H]1CC[C@H]2[C@@H](COC[C@@H](O)CN2C(=O)c2ccc3c(c2)OCO3)O1)NC1Cc2ccccc2C1` reads -1.48% (inactive); that for `C[C@H]1CN([C@@H](C)CO)C(=O)c2cc(C#CC3CCCC3)cnc2O[C@H]1CN(C)C(=O)c1ccncc1`, 5.96% (inactive).

In the case of `NC(=O)Cn1c(=O)oc2ccccc21`, the inhibition was 23.1% (active). Take `C[C@H](CO)N1C[C@H](C)[C@@H](CN(C)C(=O)Cc2ccncc2)Oc2ncc(C#CCN(C)C)cc2C1=O`: the inhibition is 6.32% (inactive). In the case of `COC(=O)C[C@@H]1C[C@@H]2c3cc(NC(=O)NC4CCCC4)ccc3O[C@@H]2[C@@H](CO)O1`, the inhibition is -3% (inactive). Consider `Cc1c(C(=O)NCCN2CCOCC2)sc2nc(-c3ccc(F)cc3)cn12`, for which the inhibition was 26.8% (active). With `C/C(=C\c1ccccc1)C1NC(=O)c2c(sc3c2CCCC3)N1` (centres undefined), the inhibition was -1.37% (inactive). The result for `O=C(C[C@@H]1C=C[C@@H](NC(=O)C2CC2)[C@H](CO)O1)NCCCN1CCOCC1` reads 4.53% (inactive); that for `COc1ccc(CN(C)C[C@H]2Oc3c(NS(=O)(=O)c4ccccc4)cccc3C(=O)N([C@H](C)CO)C[C@@H]2C)cc1`, 6.84% (inactive); that for `c1ccc(CCc2ccccn2)cc1`, 9.65% (inactive). In the case of `Cn1cnc(CCNC(=O)C[C@@H]2CC[C@@H]3[C@H](COC[C@@H](O)CN3C(=O)Nc3ccccc3)O2)c1` it was 15.8% (active); in that of `CO[C@H]1CC[C@H]2CCOc3c(C#N)cccc3C(=O)N(C)CC3(CCCCC3)CC(=O)N(C)C[C@@H]1O2`, -0.489% (inactive). In the case of `O=C(C[C@@H]1CC[C@H](NC(=O)Nc2ccc3c(c2)OCO3)[C@H](CO)O1)NCc1ccccc1` it was -2.1% (inactive); in that of `C[C@@H]1CN([C@@H](C)CO)S(=O)(=O)c2ccc(-c3ccc(F)cc3)cc2O[C@@H]1CN(C)CC1CC1`, -1.76% (inactive).

In the case of `Cc1cc(/C=N/Nc2ccc([N+](=O)[O-])cn2)c(C)n1-c1cccc(C(=O)O)c1`, the inhibition is 17.7% (active). In the case of `C[C@H]1CN([C@@H](C)CO)C(=O)c2cc(-c3cccnc3)cnc2O[C@@H]1CN(C)C(=O)C1CC1`, the inhibition was -5.02% (inactive). The result for `O=C(C[C@@H]1CC[C@@H]2[C@H](COC[C@@H](O)CN2Cc2ccc(F)cc2)O1)NCc1ccncn1` reads 2.45% (inactive); that for `CCOC(=O)Cc1ncccc1C(=O)Nc1ccc(OC(F)(F)F)cc1`, -0.166% (inactive).

Regarding `Cc1ccc(SCCC(=O)Nc2cc(C)on2)cc1`, the inhibition is -2.48% (inactive). The result for `COCCNC(=O)C1CCN(S(=O)(=O)c2ccc3c(c2)OCCO3)CC1` reads -1.09% (inactive). In the case of `C[C@@H](NC(=O)C[C@H]1C=C[C@H](NC(=O)C2CCOCC2)[C@H](CO)O1)c1ccccc1` it was 2.71% (inactive); in that of `Cn1nnnc1SCC(=O)Nc1sccc1C(N)=O`, -1.15% (inactive); in that of `O=C([C@@H]1[C@@H](CO)[C@@H]2Cn3c(ccc(-c4ccccc4)c3=O)[C@H]1N2CCC(F)(F)F)N1CCCCC1`, -29.7% (inactive). `O=C([C@H]1[C@H](CO)[C@H]2Cn3c(ccc(C4=CCCCC4)c3=O)[C@@H]1N2)N1CCCCC1`: the inhibition was -11.2% (inactive). Consider `COc1ccc2c3c([nH]c2c1)[C@H](CO)N(C(=O)NC1CCCC1)CC31CN(C(=O)Nc2cccc(F)c2)C1`, for which the inhibition is 5.32% (inactive). As for `CC(C)CCC(C)NC(=O)c1ccc2nccnc2c1` (centres undefined), the inhibition was 7.36% (inactive). The result for `C(=N\Nc1ccc2ccccc2n1)/c1ccc2c(c1)OCO2` reads 15.4% (active). In the case of `O=C(CSc1nc2ccccc2c(=O)[nH]1)Nc1nc(-c2ccc(Br)cc2)cs1` it was -5.37% (inactive).

These data come from PubChem BioAssay AID652115 (Broad Institute, 2013).
